Compound activity (PubChem)
Platelet DG rel = platelet dense granule release activity; human platelet-rich plasma, SFLLRN dense granule ATP release, luminescence; inhibition, %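 (compounds screened at 7.5 µM in platelet-rich plasma)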; 300,000 tested, 0.22% active; AID 1663;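 active = mean replicate score, as percent of positive control, at or above 50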
MIN6 prolif = inducers of beta-cell replication in MIN6 cells. proliferation, % at 10 µM. AID 2380. MIN6 cells proliferation, ATPlite luminescence, 48 h; cells starved in 0.2% serum; 100% = growth in 10% serum. 330,000 tested, 0.29% active;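 active = compounds whose signal lies at least 3.5 SD above the mean of all wells on their plate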;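 also: 0% = DMSO-treated cells in low-serum medium and 100% = 10% serum control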
NTR1 ag = activates human neurotensin receptor 1. 330,000 tested, 0.17% active. NTR1-U2OS beta-arrestin-GFP spot imaging, agonist mode. activation, % at 20 µM. P30989;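 active = activation at or above 40% of the spot to cytoplasm intensity ratio, with at least 20 cells analyzed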;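 also: 0% = DMSO without peptide and 100% = 100 nM NTR1 peptide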
Target sequence (P30989 whole entry, looked up): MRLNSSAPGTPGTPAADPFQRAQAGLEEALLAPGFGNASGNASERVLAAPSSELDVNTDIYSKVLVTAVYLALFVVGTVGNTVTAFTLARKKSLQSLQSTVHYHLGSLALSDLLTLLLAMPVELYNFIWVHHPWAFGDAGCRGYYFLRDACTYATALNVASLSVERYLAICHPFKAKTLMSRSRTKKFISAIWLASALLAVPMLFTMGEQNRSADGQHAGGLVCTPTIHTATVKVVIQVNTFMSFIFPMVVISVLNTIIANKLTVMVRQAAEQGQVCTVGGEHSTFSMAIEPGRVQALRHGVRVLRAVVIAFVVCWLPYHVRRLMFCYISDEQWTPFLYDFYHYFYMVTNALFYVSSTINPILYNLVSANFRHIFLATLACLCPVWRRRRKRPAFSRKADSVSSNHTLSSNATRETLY
GRK2 aptamer HTS = blocks RNA aptamer binding to human GRK2; bead flow cytometry, FAM-aptamer displacement from GRK2; inhibition of aptamer binding, % at 10 µM; 330,000 tested, 0.59% active;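 active = inhibition of aptamer binding above 40%, roughly 3 SD of noise, on plates passing a quality check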;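 also: median bead fluorescence of bound FAM aptamer so fluorescent compounds give negative values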
GRK2 inh confirm = human GRK2 inhibition confirmation, cherry pick 1. shares compounds with GRK2 aptamer HTS. bead-bound GRK2, FAM-aptamer displacement, flow cytometry. aptamer displacement, % at 10 µM. 2,000 tested, 4% active;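 active = aptamer displacement above 40%, near three times the noise of non-fluorescent compounds, on plates passing quality checks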;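 also: negative values mostly reflect intrinsic compound fluorescence rather than true enhancement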
Aptamer quench = fluorescent aptamer quenching in GRK2 counter-screen dose response | shares compounds with GRK2 aptamer HTS | Fluorescent RNA aptamer beads, flow cytometry; active compounds read high | fluorescence change (kMESF span), kMESF (test concentration not listed) | 110 tested, under 10 active | AID 504521;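 active = compounds whose bead fluorescence drops by more than 37 kMESF across the dose range, marking them as dye quenchers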
FAM quench CP1 = aptamer fluorescence quenching in GRK2 counter-screen; shares compounds with GRK2 aptamer HTS; Carboxyfluorescein RNA aptamer on beads, flow cytometry quenching; active compounds read low; fluorescence response (% of DMSO), % at 10 µM; 2,000 tested, under 10 active; AID 504580;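 active = compounds that quench the bead-bound fluorescent RNA probe, cutting fluorescence to under half of the solvent control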;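 also: counterscreen run without GRK2 so only probe quenching by compound is measured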
GRK2 CP2 = confirmation of human GRK2 inhibitors binding RNA aptamer site; shares compounds with GRK2 aptamer HTS; bead-bound GRK2, FAM-aptamer displacement, flow cytometry; inhibition of aptamer binding, % at 10 µM; 360 tested, under 10 active;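 active = inhibition of aptamer binding above 40%, about triple the noise seen with nonglowing compounds, on plates passing quality control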;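 also: negative values mostly come from compounds that fluoresce themselves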
FAM quench CP2 = quenches fluorescent RNA aptamer, GRK2 hit artifact | fluorescence response vs DMSO, % at 10 µM | carboxyfluorescein RNA aptamer beads, flow cytometry quenching; active compounds read low | 360 tested, under 10 active | shares compounds with GRK2 aptamer HTS;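 active = response vs DMSO under 50%, meaning signal dropped by over half, treated as fluorescence quencher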;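 also: labelled aptamer on streptavidin beads without GRK2 as a quench counter-screen; 100% = bead fluorescence of DMSO wells and lower means quenching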
An asterisk follows results filed as active; / = not tested or not shown. Sampled rows, rich in hits. Any-hit rate of the full collection: about 1.2%.

SMILES	Platelet DG rel	MIN6 prolif	NTR1 ag	GRK2 aptamer HTS	GRK2 inh confirm	FAM quench CP1	others
Cc1ccc(NC(=O)CCn2c(=O)[nH]c3ccsc3c2=O)cc1F	-4	0	0	71*	0	99
NNc1ccc2nnc(C(F)(F)C(F)(F)C(F)(F)F)n2n1	-1	-2	2	80*	0	97
COc1ccc(CC(=O)Nc2nc(-c3ccc(F)c(F)c3)cs2)cc1	2	-3	10	92*	0	96
CCCCC(=O)Nc1nnc(CCc2ccccc2)s1	-2	-4	1	99*	0	97
O=C(/C=C/c1ccccc1)OCC(=O)N1CCCC1	/	0	-1	1	/	/
CC1CCN(c2nc(CN3CCCCC3)nc3scc(-c4ccccc4)c23)CC1	-16	-5	11	0	-3	94
C/C(=N\NC(=O)Cc1ccc(F)cc1)c1ccc(O)cc1	1	-3	-1	18	/	/
O=C(CCC(=O)c1ccc(Cl)cc1)NCc1ccccc1	-13	6	0	0	/	/
Clc1ccc2c(N/N=C/c3cccc(Br)c3)ccnc2c1	-10	/	/	73*	0	93
CCOc1ccc(NC(=S)NC(=O)c2ccco2)cc1	-10	1	0	74*	-3	101
CCc1c(O)nc(SCC(=O)NCc2ccco2)[nH]c1=O	9	-1	-1	11	/	/	GRK2 CP2=1;FAM quench CP2=107
Cc1cc(C(=O)COC(=O)c2ccc(NC(=O)CC#N)cc2)c(C)n1CCc1ccc(F)cc1	/	2	6	57*	2	98
O=C(NCc1cccnc1)c1cccc(NC(=O)c2ccco2)c1	1	1	-1	0	5	97
CCOC(=O)Cc1csc(NC(=O)C(NC(=O)C2CCC(C)CC2)C(C)C)n1 (configuration not stated)	2	-3	1	0	/	/
CCn1cc(C(=O)N2CC(C)CC(C)C2)c(=O)c2cc(S(=O)(=O)N(C)C)ccc21 (configuration not stated)	3	-3	1	0	/	/
COc1ccccc1C(=O)Nc1c2c(nn1-c1ccc(Cl)cc1)CS(=O)(=O)C2	-4	4	4	44*	/	/	GRK2 CP2=-18;FAM quench CP2=101
O=C1C2C(c3cccc(/C=C/c4ccccc4)c3)CC=CC2C(c2ccc(C(F)(F)F)cc2)N1Cc1ccccc1 (configuration not stated)	-1	-7	0	0	0	103
O=C(O)CC1NC(=S)N(c2ccccc2)C1=O (configuration not stated)	0	-2	-1	70*	-1	103
CCC(/C=C1\Sc2ccc(OC)cc2N1CC)=C\c1sc2ccc(OC)cc2[n+]1CCCS(=O)(=O)[O-]	12	-6	5	91*	85*	108	Aptamer quench=1.7
CCOC(=O)c1sc(N2C(=O)C(O)=C(C(=O)c3ccc(C)o3)C2c2ccc(OC)c(OC)c2)nc1C (configuration not stated)	-3	2	-1	14	/	/
CN(CCO)C(=O)c1c(NC(=O)c2ccccc2)sc2c1CCCC2	-8	-3	0	42*	1	95
COc1ccc(CNC(=O)C2CCCN(Cc3nc(-c4cccc(C)c4)oc3C)C2)cc1 (configuration not stated)	4	-4	-2	0	0	95
O=S(=O)(c1cccc(Cl)c1Cl)N1CCCCC1	5	-3	0	82*	0	101
COCc1cc(C)nc(N/N=C/c2ccc(-c3cc(C(=O)O)ccc3Cl)o2)c1C#N	4	1	2	2	/	/
Cc1cc2cc(CNC(=O)Nc3ccc(Cl)c(Cl)c3)ccc2n1C	0	-2	-4	0	-3	94
SMILES	Platelet DG rel	MIN6 prolif	NTR1 ag	GRK2 aptamer HTS	GRK2 inh confirm	FAM quench CP1	others
Cc1noc(C)c1COc1ccc(C(=O)NNC(=O)c2ccccc2)cc1	5	-1	0	100*	1	107
CC(NC(=O)c1ccccc1Cl)c1ccc(-n2ccnc2)cc1 (configuration not stated)	5	-3	0	1	/	/
Cc1ccccc1Cn1nc(C)c(NC(=O)c2cc3n(n2)C(C(F)F)CC(C(F)F)N3)c1C (configuration not stated)	/	-1	-2	98*	0	100
Cc1ccc(NC(=O)C2=NNC(=O)CC2)cc1S(=O)(=O)Nc1ccc(SC(F)F)cc1	/	-1	-1	0	/	/
COc1cc(/C=N/Nc2ccc(Cl)c(C(=O)O)c2)ccc1OCC(=O)N1C(C)CCCC1C (configuration not stated)	-5	-3	0	0	/	/
CN(C(=O)Cc1c(C(=O)O)n(C)c2ccccc12)c1ccc(Cl)cc1	7	-2	0	9	0	98
COc1cccc(NC(=O)C(C)NS(=O)(=O)c2ccc(Br)cc2)c1 (configuration not stated)	2	-2	-1	41*	/	/	GRK2 CP2=-10;FAM quench CP2=99
COc1ccc(CCNC(=S)Nc2ccc(OC)cc2)cc1	-2	-1	-2	52*	-8	96
CC(CC(=O)Nc1ccc(Br)cc1F)S(=O)(=O)c1ccc2c(c1)NC(=O)CO2 (configuration not stated)	-11	0	0	0	/	/	GRK2 CP2=-8;FAM quench CP2=102
O=C(CSc1nncn1-c1ccccc1)c1c[nH]c2ccccc12	-2	1	-1	51*	6	109
COc1cc(/C=N/n2cnnc2)ccc1OCc1ccccc1	-8	-2	-1	0	/	/
O=C(COC(=O)Cc1c[nH]c2ccccc12)Nc1c(Cl)cccc1C(F)(F)F	-26	3	0	1	/	/
O=C(/C=C/c1ccco1)OCC(=O)N1CCCCC1	/	-5	-1	76*	48*	93	Aptamer quench=-2.7
COc1ccc(C(OCC(O)CNCCc2ccc(S(N)(=O)=O)cc2)c2ccc(OC)cc2)cc1 (configuration not stated)	-7	-6	1	0	/	/
CCN(CC)CCNc1nc2c(c(=O)[nH]c(=O)n2C)n1CC(O)COc1ccc(Cl)cc1Cl (configuration not stated)	-13	4	0	0	/	/
COc1ccccc1CNC(=O)COC(=O)c1cccc(S(=O)(=O)N2CCOCC2)c1	-1	3	0	0	/	/
CC(=O)N1c2ccccc2C(C)(c2ccccc2)CC1(C)C (configuration not stated)	-5	5	4	3	/	/
OCCN(Cc1ccccc1)CC1CCCCC1	5	0	2	3	/	/
